A selection: hits, their analogues and other compounds. The true share with any hit is near 11%.
NIH3T3 tox = kills NIH 3T3 cells. Potency, µM (highest dose often 96.7 µM), for inactives: at the top dose activity change, negative = cytotoxicity, usual class: inhibitors. 94,000 compounds, 4.3% hits. NIH 3T3 viability, CellTiter-Glo ATP luminescence, 48-72 h. AID 1345082; note: nearly all actives have a fitted effect of over 55% in size
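ATP-dependent luminescence (CellTiter-Glo) served as the viability signal for NIH 3T3 cells treated with compound for 48 or 72 hr at 37 °C.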
Luciferase inh = blocks purified firefly luciferase enzyme activity; 76,000 compounds, 2.5% hits; AID 1347043; Potency, µM (highest dose often 115 µM), most hits filed as inhibitors; purified P. pyralis luciferase, luminescence, biochemical; note: nearly all actives have a fitted effect of over 65% in size
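FLuc 10nM, D-luciferin 10uM, ATP 10uM, Mg acetate 10mM, Tris acetate pH 7.5, Tween/BSA; cpd qHTS; enzyme added last; CCD luminescence.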
HEK293 tox = cytotoxic compounds in HEK 293 cells; Potency, µM (series often up to 115 µM), inactives show at the top dose activity change, negative = cytotoxicity, hits mostly inhibitors; 94,000 compounds, 6.6% hits; HEK 293 viability, ATP luminescence (CellTiter-Glo), 48-72 h; AID 1345083; note: nearly all actives have a fitted effect of over 60% in size
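CellTiter-Glo luminescence (cellular ATP) was read after 48 or 72 hr of compound exposure at 37 degree Celsius. Cells were HEK 293 plated at 250 cells/well.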
hNpr1 antagonist = human Npr1 receptor antagonism; HEK293 hNpr1 GloSensor cGMP, ANP-stimulated luminescence; Potency, µM (top dose mostly 46.3 µM), for inactives: at the top dose activity change, negative = inhibition, actives largely listed as inhibitors; P16066; 76,000 compounds, 1.6% hits; calls by dose curve; note: nearly all actives have a fitted effect of over 60% in size
Target sequence (P16066 whole entry, looked up): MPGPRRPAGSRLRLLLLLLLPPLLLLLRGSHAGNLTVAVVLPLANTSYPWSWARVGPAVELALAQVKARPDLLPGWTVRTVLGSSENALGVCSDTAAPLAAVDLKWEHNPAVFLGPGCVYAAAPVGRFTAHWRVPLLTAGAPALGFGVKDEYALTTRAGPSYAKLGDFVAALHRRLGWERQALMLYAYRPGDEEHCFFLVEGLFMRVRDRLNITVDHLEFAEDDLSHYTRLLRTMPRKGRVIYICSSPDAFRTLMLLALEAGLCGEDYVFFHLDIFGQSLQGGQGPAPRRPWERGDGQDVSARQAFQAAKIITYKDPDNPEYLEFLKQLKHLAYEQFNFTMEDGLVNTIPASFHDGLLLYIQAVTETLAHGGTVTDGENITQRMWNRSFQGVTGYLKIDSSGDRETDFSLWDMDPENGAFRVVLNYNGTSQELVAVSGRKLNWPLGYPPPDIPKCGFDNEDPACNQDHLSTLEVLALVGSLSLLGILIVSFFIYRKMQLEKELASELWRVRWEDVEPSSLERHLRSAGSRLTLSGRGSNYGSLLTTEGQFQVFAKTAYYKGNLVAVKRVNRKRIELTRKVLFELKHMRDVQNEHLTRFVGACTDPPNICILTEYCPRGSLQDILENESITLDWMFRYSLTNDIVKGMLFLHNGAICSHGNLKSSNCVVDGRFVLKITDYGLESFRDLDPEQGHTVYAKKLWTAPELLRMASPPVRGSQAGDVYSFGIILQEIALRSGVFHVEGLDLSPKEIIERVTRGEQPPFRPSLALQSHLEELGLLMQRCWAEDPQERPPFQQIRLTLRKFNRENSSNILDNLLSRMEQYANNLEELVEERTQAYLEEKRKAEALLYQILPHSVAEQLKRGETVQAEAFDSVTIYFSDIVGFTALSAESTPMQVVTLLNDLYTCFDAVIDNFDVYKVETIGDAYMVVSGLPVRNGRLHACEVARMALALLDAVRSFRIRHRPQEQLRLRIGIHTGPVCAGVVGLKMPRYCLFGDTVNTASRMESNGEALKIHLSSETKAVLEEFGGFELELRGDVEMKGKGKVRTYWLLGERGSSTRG
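HEK293 cells stably expressing human Npr1 and cGMP GloSensor pGS-40F, loaded 2 h with 2% GloSensor reagent, given compound 30 min at room temperature. Luminescence read before and 20 min after 0.1 nM hNppA.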
Active calls of the source: *; [ ] = remark or other dose. Unless noted, calls come from the whole dose curve; as a rule, active = well fitted curve in the direction sought with a large enough effect; inconclusive = small, poorly fitted or top-dose-only effect, or another doubt; inactive = no such curve, though single readings can be large; an effect the other way counts as inactive or inconclusive. % is set by controls: 0 for no effect and ±100 for the full control effect; potency is the fitted concentration of half-maximal effect.

What do the screens show for `O=C(OCc1ccccc1)N1CCOCC12CCN(Cc1ccncc1)CC2`?
NIH3T3 tox: 35µM*; Luciferase inh: inactive; HEK293 tox: 50µM*; hNpr1 antagonist: -5%[70.6 µM]

How did O=C(NCCc1ccccn1)[C@@H]1CCCN1c1ccnc2ccnn12 do in these assays?
NIH3T3 tox: inconclusive; HEK293 tox: -2%

Results for CCOC(=O)C1(Cc2cccc(OC)c2)CCCN(Cc2cccc(C)n2)C1 (centres undefined) ?
NIH3T3 tox: 3%; Luciferase inh: inactive; HEK293 tox: inconclusive; hNpr1 antagonist: 5%

How did O=C1[C@H]2CN(Cc3ccc(F)c(F)c3)C[C@H]2C(=O)N1Cc1ccc2c(c1)OCO2 do in these assays?
NIH3T3 tox: -26%; Luciferase inh: inactive; HEK293 tox: -29%; hNpr1 antagonist: 5%

How did CCc1ccc(CN2CCCC23Cc2ccccc2CNC3=O)cc1 (centres undefined) do in these assays?
NIH3T3 tox: inconclusive; HEK293 tox: 89µM*

Results for O=C1Nc2ccc(-c3ccccc3F)cc2C(=O)N2CCN(C(=O)c3ccccc3)C[C@H]12 ?
NIH3T3 tox: inconclusive; Luciferase inh: inactive; HEK293 tox: inconclusive; hNpr1 antagonist: -2%[70.6 µM]

What do the screens show for `O=C(NCc1cccs1)c1cn2cc(-c3cccc(C(F)(F)F)c3)sc2n1`?
NIH3T3 tox: -20%; HEK293 tox: inconclusive

Results for O=C(c1ccc2cc[nH]c2c1)N1CCCC(Cc2noc(-c3cnccn3)n2)C1 (centres undefined) ?
NIH3T3 tox: 4%; Luciferase inh: inactive; HEK293 tox: -12%; hNpr1 antagonist: 0%

Results for Clc1cccc(-c2noc(-c3ccc(NCC4COCCO4)nc3)n2)c1 (centres undefined) ?
NIH3T3 tox: -28%; Luciferase inh: 1µM*; HEK293 tox: -33%; hNpr1 antagonist: inconclusive

How did CC1=C[C@@H](CNS(=O)(=O)c2ccc(C#N)cc2)[C@H](C(C)C)C[C@H]1Cc1nnc(-c2ccncc2)o1 do in these assays?
NIH3T3 tox: inconclusive; Luciferase inh: inactive; HEK293 tox: inconclusive; hNpr1 antagonist: -19%

How did O=C(Nc1cnc(-c2ccc(Cl)cc2)nc1)c1cccc(F)c1 do in these assays?
NIH3T3 tox: -4%; Luciferase inh: 7.9µM*; HEK293 tox: inconclusive; hNpr1 antagonist: -11%

What do the screens show for `COC[C@H]1CCCN1Cc1nc(C2(O)CCN(Cc3ccccc3C(F)(F)F)CC2)cs1`?
NIH3T3 tox: -35%; Luciferase inh: inactive; HEK293 tox: inconclusive; hNpr1 antagonist: 3%

Results for C=CCn1cc2c3c(cccc31)[C@H](CC(C)C)N[C@H](C(=O)NCCN(C)C)C2 ?
NIH3T3 tox: 35µM*; Luciferase inh: inactive; HEK293 tox: 35µM*; hNpr1 antagonist: 2%[70.6 µM]

What do the screens show for `N#Cc1ccc(CN2CCC(c3nc4ccncc4[nH]3)C2)cc1` (centres undefined)?
NIH3T3 tox: inconclusive; Luciferase inh: inactive; HEK293 tox: inconclusive; hNpr1 antagonist: -5%[70.6 µM]

How did CC(C)(C)NC(=O)N1CCCC(c2nc(CCOc3ccc(F)cc3)no2)C1 (centres undefined) do in these assays?
NIH3T3 tox: -22%; Luciferase inh: inactive; HEK293 tox: inconclusive; hNpr1 antagonist: -19%

Results for Cc1cccc(-c2noc(-c3nc(C)no3)n2)c1 ?
NIH3T3 tox: -12%; Luciferase inh: 25µM*; HEK293 tox: -19%; hNpr1 antagonist: -3%

How did CCC1(N2CCN(C(=O)c3cc(F)ccc3Cl)CC2)CCN(C(=O)C(C)C)C1 (centres undefined) do in these assays?
NIH3T3 tox: -13%; Luciferase inh: inactive; HEK293 tox: -13%; hNpr1 antagonist: -7%

How did CC(C)c1nnsc1Cn1ncc(N(C)CCc2ccccc2)cc1=O do in these assays?
NIH3T3 tox: inconclusive; Luciferase inh: inactive; HEK293 tox: 89µM*; hNpr1 antagonist: 1%

What do the screens show for `Clc1ccccc1C1(c2ccnc(CC3CC3)n2)CCNCC1`?
NIH3T3 tox: 79µM*; Luciferase inh: inactive; HEK293 tox: inconclusive; hNpr1 antagonist: -2%

How did COc1ccccc1C(=O)N1CCCC1C(=O)N1CCC(N2CCCC2=O)CC1 (centres undefined) do in these assays?
NIH3T3 tox: inactive; HEK293 tox: -6%

Results for COc1ncccc1-c1nc2cc(C(=O)Nc3cccc(Cl)c3)ccc2o1 ?
NIH3T3 tox: -32%; HEK293 tox: 13µM*

What do the screens show for `CC(C)c1ccc(CC(=O)N2CCCc3ncc(C(=O)NCCc4c[nH]c5ccccc45)cc32)cc1`?
NIH3T3 tox: 11µM*; Luciferase inh: inactive; HEK293 tox: 25µM*; hNpr1 antagonist: -5%

How did Cc1ccc2nc(NC(=O)C3CC(=O)N(c4n[nH]c5cccc(F)c45)C3)sc2c1 (centres undefined) do in these assays?
NIH3T3 tox: 32µM*; Luciferase inh: inactive; HEK293 tox: 25µM*; hNpr1 antagonist: -11%

Results for COc1ccc(NC(=O)O[C@@H]2C=C[C@H](c3c(C)nn(-c4ccc(C)c(Cl)c4)c3C)C2)cc1 ?
NIH3T3 tox: inconclusive; Luciferase inh: inactive; HEK293 tox: inconclusive; hNpr1 antagonist: -3%

What do the screens show for `CC(=O)NC1(C)CCN(Cc2ccc(-c3cccc(F)c3)cc2)C1` (centres undefined)?
NIH3T3 tox: 89µM*; Luciferase inh: inactive; HEK293 tox: inconclusive; hNpr1 antagonist: -15%[70.6 µM]

How did Cc1ccc(S(=O)(=O)N[C@H]2CO[C@H]3[C@@H]2OC[C@@H]3Nc2nccc(C(C)(C)C)n2)cc1 do in these assays?
NIH3T3 tox: inconclusive; Luciferase inh: inconclusive; HEK293 tox: 25µM*; hNpr1 antagonist: 3.5µM*

Results for O=C(NCc1ccc(F)cc1F)C1CCN(C(=O)c2ncn3c2COC(c2ccccc2)C3)CC1 (centres undefined) ?
NIH3T3 tox: inactive; Luciferase inh: 35µM*; HEK293 tox: -2%; hNpr1 antagonist: -10%

How did Cc1ccc(CN2C[C@@H](CO)[C@H](c3ccccn3)C2)nc1 do in these assays?
NIH3T3 tox: inconclusive; Luciferase inh: inactive; HEK293 tox: inconclusive; hNpr1 antagonist: -2%

What do the screens show for `CN(C)c1ccc(CN2CCC3(CN[S+](=O)([O-])c4ccccc4N3)C2)cc1` (centres undefined)?
NIH3T3 tox: inconclusive; Luciferase inh: inactive; HEK293 tox: -17%; hNpr1 antagonist: -1%

How did CC(C)c1nc2c(c(-c3ccc(Cl)cc3)n1)CCN([S+](=O)([O-])c1ccccc1)CC2 do in these assays?
NIH3T3 tox: -21%; HEK293 tox: inconclusive

How did O=c1cc(N2CCOCC2)oc2c(-c3cccc4[nH]ccc34)nccc12 do in these assays?
NIH3T3 tox: 8.9µM*; Luciferase inh: inactive; HEK293 tox: inconclusive; hNpr1 antagonist: 7%[70.6 µM]

What do the screens show for `O=C(NC1CCCC1)N1CCCCCC1CN1CCOCC1` (centres undefined)?
NIH3T3 tox: -3%; Luciferase inh: inactive; HEK293 tox: -1%; hNpr1 antagonist: -2%

Compound activity as filed in PubChem BioAssay.
